In all, about 5,500 compounds went through this assay and about 2,000 (36%) were called active. About 18% were inconclusive and are not listed. Cut-off read from the data, not from the text of the source: active = normalized growth mostly below about 0.91 (no sharp cut-off); inconclusive = no clear call, values can overlap the other calls; inactive = mostly above about 0.92. The list shows a part of the results.
Experiment: chemical genetic growth profiling, strain panel (AID 1159580);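 note: tested at 20 µM; growth read once vehicle control cultures reached saturation at 30 °C; 1 = growth at the plate median or of vehicle wells; lower values mean less growth of the strain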
Conditions: growth OD
[1] = S. cerevisiae deletion strains, locus YAL013W, strain DEP1, hits give low values
[2] = S. cerevisiae deletion strains, locus YBR229C, strain ROT2, hits give low values
[3] = S. cerevisiae deletion strains, locus YCL061C, strain MRC1, hits give low values
[4] = S. cerevisiae deletion strains, locus YDL101C, strain DUN1, hits give low values
[5] = S. cerevisiae deletion strains, locus YDL134C, strain PPH21, hits give low values
[6] = S. cerevisiae deletion strains, locus YDR150W, strain NUM1, hits give low values
[7] = S. cerevisiae deletion strains, locus YEL061C, strain CIN8, hits give low values
[8] = S. cerevisiae deletion strains, locus YGR078C, strain PAC10, hits give low values
[9] = S. cerevisiae deletion strains, locus YHR030C, strain SLT2, hits give low values
[10] = S. cerevisiae deletion strains, locus YHR087W, strain rtc3, hits give low values
[11] = S. cerevisiae deletion strains, locus YJR043C, strain POL32, hits give low values
[12] = S. cerevisiae deletion strains, locus YJR075W, strain HOC1, hits give low values
[13] = S. cerevisiae deletion strains, locus YLR039C, strain RIC1, hits give low values
[14] = S. cerevisiae deletion strains, locus YLR058C, strain SHM2 (second series), hits give low values
[15] = S. cerevisiae deletion strains, locus YLR085C, strain ARP6, hits give low values
[16] = S. cerevisiae deletion strains, locus YLR262C, strain YPT6, hits give low values
[17] = S. cerevisiae deletion strains, locus YML094W, strain GIM5, hits give low values
[18] = S. cerevisiae deletion strains, locus YMR219W, strain ESC1, hits give low values
[19] = S. cerevisiae deletion strains, locus YMR263W, strain SAP30, hits give low values
[20] = S. cerevisiae deletion strains, locus YMR307W, strain GAS1, hits give low values
[21] = S. cerevisiae deletion strains, locus YNL153C, strain GIM3, hits give low values
[22] = S. cerevisiae deletion strains, locus YNL298W, strain CLA4 (second series), hits give low values
[23] = S. cerevisiae deletion strains, locus YNL322C, strain KRE1, hits give low values
[24] = S. cerevisiae deletion strains, locus YNR030W, strain Alg12, hits give low values
[25] = S. cerevisiae deletion strains, locus YPL055C, strain LGE1, hits give low values
[26] = S. cerevisiae deletion strains, locus YPL241C, strain CIN2, hits give low values
[27] = S. cerevisiae deletion strains, locus YPR135W, strain CTF4, hits give low values
[28] = S. cerevisiae strains, strain wild type, hits give low values
[29] = S. cerevisiae deletion strains, locus YKL190W, strain CNB1, hits give low values
[30] = S. cerevisiae deletion strains, locus YOL006C, strain TOP1, hits give low values

Measured: normalized growth

CSC(=NC#N)N1CCN(c2ccc([N+](=O)[O-])cn2)CC1
inactive: [1] 0.997 | [2] 1.01 | [3] 1 | [4] 1.02 | [5] 0.987 | [6] 1.07 | [7] 0.957 | [8] 0.996 | [9] 0.958 | [10] 0.991 | S. cerevisiae deletion strains, locus YJL187C, strain SWE1, hits give low values 0.993 | [11] 1.01 | [12] 1.01 | [13] 0.986 | [14] 0.989 | [15] 0.933 | [16] 0.978 | [17] 0.966 | [18] 0.996 | [19] 1.01 | [20] 1.1 | [21] 1 | [22] 0.978 | [23] 0.99 | [24] 0.954 | [25] 1.08 | [26] 0.99 | [27] 1.09 | [28] 0.983

COc1ccc2c(c1)CCC(c1ccccc1)=C2c1ccc(OCCN2CCCC2)cc1
inactive: [2] 0.946 | S. cerevisiae deletion strains, locus YDL185W, strain tfp1, hits give low values 0.972 | S. cerevisiae deletion strains, locus YER155C, strain BEM2, hits give low values 0.961 | S. cerevisiae deletion strains, locus YGL078C, strain dbp3, hits give low values 0.973 | [8] 0.852 | S. cerevisiae deletion strains, locus YIL125W, strain kgd1, hits give low values 0.987 | S. cerevisiae deletion strains, locus YJL134W, strain LCB3, hits give low values 1.01 | S. cerevisiae deletion strains, locus YKL009W, strain mrt4, hits give low values 0.925 | S. cerevisiae deletion strains, locus YKL068W, hits give low values 0.994 | S. cerevisiae deletion strains, locus YKL085W, strain MDH1 (second series), hits give low values 0.976 | S. cerevisiae deletion strains, locus YKL085W, strain MDH1, hits give low values 0.976 | [16] 1.16 | S. cerevisiae deletion strains, locus YMR078C, strain ctf18, hits give low values 0.979 | [20] 0.764 | S. cerevisiae deletion strains, locus YNL250W, strain rad50, hits give low values 0.953 | S. cerevisiae deletion strains, locus YNL271C, strain bni1, hits give low values 0.992 | S. cerevisiae deletion strains, locus YNL298W, strain CLA4, hits give low values 0.957 | S. cerevisiae deletion strains, locus YPR141C, strain kar3, hits give low values 0.977
active: S. cerevisiae deletion strains, locus YBR021W, strain FUR4, hits give low values 0.239 | S. cerevisiae deletion strains, locus YCL029C, strain bik1, hits give low values 0.549 | S. cerevisiae deletion strains, locus YDL035C, strain GPR1, hits give low values 0.638 | S. cerevisiae deletion strains, locus YDL074C, strain BRE1, hits give low values 0.511 | [4] 0.329 | [5] 0.407 | S. cerevisiae deletion strains, locus YDL192W, strain arf1, hits give low values 0.095 | S. cerevisiae deletion strains, locus YDR101C, strain arx1, hits give low values 0.675 | S. cerevisiae deletion strains, locus YDR162C, strain NBP2, hits give low values 0.174 | S. cerevisiae deletion strains, locus YDR318W, strain mcm21, hits give low values 0.382 | S. cerevisiae deletion strains, locus YDR388W, hits give low values 0.181 | S. cerevisiae deletion strains, locus YDR502C, strain sam2, hits give low values 0.405 | S. cerevisiae deletion strains, locus YER110C, hits give low values 0.863 | S. cerevisiae deletion strains, locus YER167W, strain BCK2, hits give low values 0.85 | S. cerevisiae deletion strains, locus YGL086W, strain mad1, hits give low values 0.28 | S. cerevisiae deletion strains, locus YGL248W, strain PDE1, hits give low values 0.465 | S. cerevisiae deletion strains, locus YGR135W, strain pre9, hits give low values 0.408 | S. cerevisiae deletion strains, locus YGR252W, strain gcn5, hits give low values 0.251 | S. cerevisiae deletion strains, locus YHR079C, strain IRE1 (second series), hits give low values 0.617 | S. cerevisiae deletion strains, locus YHR094C, strain hxt1, hits give low values 0.714 | S. cerevisiae deletion strains, locus YHR129C, strain ARP1, hits give low values 0.674 | S. cerevisiae deletion strains, locus YHR200W, strain rpn10, hits give low values 0.706 | S. cerevisiae deletion strains, locus YIL066C, strain RNR3, hits give low values 0.553 | S. cerevisiae deletion strains, locus YIL073C, strain SPO22, hits give low values 0.3 | S. cerevisiae deletion strains, locus YIR030C, strain dcg1, hits give low values 0.513 | S. cerevisiae deletion strains, locus YJL095W, strain BCK1, hits give low values 0.138 | S. cerevisiae deletion strains, locus YJL168C, strain set2, hits give low values 0.409 | S. cerevisiae deletion strains, locus YJL187C, strain SWE1 (second series), hits give low values 0.367 | [12] 0.593 | [29] 0.524 | S. cerevisiae deletion strains, locus YKR001C, strain vps1, hits give low values 0.0705 | [13] 1.37 [resistant] | S. cerevisiae deletion strains, locus YLR058C, strain SHM2, hits give low values 0.446 | S. cerevisiae deletion strains, locus YLR102C, strain apc9, hits give low values 0.683 | S. cerevisiae deletion strains, locus YLR268W, strain sec22, hits give low values 0.415 | S. cerevisiae deletion strains, locus YLR342W, strain FKS1 (second series), hits give low values 0.348 | S. cerevisiae deletion strains, locus YLR371W, strain rom2, hits give low values 0.355 | S. cerevisiae deletion strains, locus YLR418C, strain cdc73, hits give low values 0.295 | S. cerevisiae deletion strains, locus YML016C, strain PPZ1, hits give low values 0.491 | S. cerevisiae deletion strains, locus YML032C, strain rad52, hits give low values 0.492 | S. cerevisiae deletion strains, locus YML124C, strain tub3, hits give low values 0.672 | S. cerevisiae deletion strains, locus YMR223W, strain ubp8, hits give low values 0.478 | S. cerevisiae deletion strains, locus YNL067W, strain RPL9B, hits give low values 0.825 | S. cerevisiae deletion strains, locus YNL233W, strain BNI4, hits give low values 0.423 | S. cerevisiae deletion strains, locus YNL307C, strain MCK1, hits give low values 0.258 | [23] 0.796 | S. cerevisiae deletion strains, locus YNR052C, strain pop2, hits give low values 0.136 | [30] 0.323 | S. cerevisiae deletion strains, locus YOL012C, strain htz1 0.17 | S. cerevisiae deletion strains, locus YOL147C, strain pex11, hits give low values 0.445 | S. cerevisiae deletion strains, locus YOR061W, strain CKA2, hits give low values 0.206 | S. cerevisiae deletion strains, locus YOR069W, strain VPS5, hits give low values 0.859 | S. cerevisiae deletion strains, locus YOR136W, strain idh2, hits give low values 0.734 | S. cerevisiae deletion strains, locus YOR144C, strain elg1, hits give low values 0.813 | S. cerevisiae deletion strains, locus YOR184W, strain ser1, hits give low values 0.522 | S. cerevisiae deletion strains, locus YOR316C, strain cot1, hits give low values 0.794 | S. cerevisiae deletion strains, locus YPR119W, strain clb2, hits give low values 0.774 | S. cerevisiae deletion strains, locus YPR163C, strain tif3, hits give low values 0.0746 | S. cerevisiae deletion strains, locus YPR167C, strain met16, hits give low values 0.633 | S. cerevisiae deletion strains, strain wtn01, hits give low values 0.274 | [28] 0.358

CC12NC(=O)NC1(C)NC(=O)N2 (centres undefined)
inactive: [1] 1.04 | [2] 1.01 | [3] 1 | [4] 1.01 | [5] 1.02 | [6] 0.997 | [7] 1.03 | [8] 1.02 | S. cerevisiae deletion strains, locus YGR229C, strain SMI1, hits give low values 1.01 | [9] 1.07 | [10] 1.01 | [11] 1.01 | [12] 1.02 | [29] 1.03 | [13] 1.06 | [14] 1.02 | [15] 1.05 | [16] 1.04 | [17] 1.04 | [18] 1.01 | [19] 1.01 | [20] 1.11 | [21] 1 | [22] 1.05 | [23] 1.01 | [24] 1.02 | [30] 1.09 | [25] 1.04 | [26] 1.05 | [27] 1.02 | [28] 1.01

Reference: PubChem BioAssay AID1159580 (chemical genetic matrix, 2015)
